Measured values from PubChem BioAssay AID588676 (Johns Hopkins Ion Channel Center, 2011).
In all, about 310,000 compounds went through this assay and about 3,900 (1.3%) were called active.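 Rule for the calls: active = calcium-response B-score plate-corrected more than 3 library SD below zero, starting fluorescence within 5 deviations, no agonist response on first addition; inactive = the rest.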 The list comes from a sample in which actives are over-represented; it also holds similar structures and randomly drawn compounds.

molecular target: Mas-related G-protein coupled receptor member X1 (Homo sapiens) (UniProt Q96LB2); assay: blockade of BAM8-22-evoked MrgX1 calcium response – HEK293 cells, Fluo-4 calcium flux, primary screen (AID 588676); conditions: Fluo-4, BAM8-22 antagonism, at 10 µM; active compounds read low;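 for B-score: peak minus trough fluorescence over baseline after final BAM8-22 challenge near maximal dose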
Sequence (Q96LB2 whole entry, looked up): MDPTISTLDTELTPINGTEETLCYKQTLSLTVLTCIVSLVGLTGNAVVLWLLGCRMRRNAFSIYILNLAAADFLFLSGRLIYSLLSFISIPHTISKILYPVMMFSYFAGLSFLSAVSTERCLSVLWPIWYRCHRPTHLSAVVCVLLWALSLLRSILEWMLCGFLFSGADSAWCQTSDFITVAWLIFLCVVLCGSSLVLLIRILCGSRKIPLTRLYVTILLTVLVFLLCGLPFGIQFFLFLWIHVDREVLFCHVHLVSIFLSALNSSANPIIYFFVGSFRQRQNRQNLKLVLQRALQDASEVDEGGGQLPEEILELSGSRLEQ

SMILES	B-score
Cc1cccc(NC(=O)COc2ccc(Br)cc2C)n1	inactive
CCN(C(=O)CSc1nnc2ccccn12)C1CCS(=O)(=O)C1 (stereo not given)	-5.04 (active)
CCOC(=O)c1ccc(NC(=O)c2cccnc2)cc1	inactive
COc1ccc(NC(=O)c2sc3nc(C)nc(N4CCN(c5ccccn5)CC4)c3c2C)c(OC)c1	inactive
CC1(C)CC(=O)CC2(C1)NCC(c1ccccc1Cl)c1c2[nH]c2ccccc12 (stereo not given)	inactive
COc1cc(N)c(Cl)cc1C(=O)OCC(=O)c1ccc2c(c1)NC(=O)CO2	inactive
O=C(COC(=O)Cc1c[nH]c2ccccc12)NCCc1ccccc1	inactive
CCC(C)c1ccccc1N1CC(C(=O)N2CCN(S(=O)(=O)c3ccc(F)cc3)CC2)CC1=O (stereo not given)	-7.31 (active)
COc1ccc(C2CC(c3ccc(Cl)cc3Cl)Nc3nc(N)nn32)cc1OC (stereo not given)	inactive
O=c1c2cc(Br)ccc2nc(-c2cccc(Cl)c2)n1O	inactive
O=C(COc1ccc(Cl)cc1)NC(=S)Nc1ccccc1N1CCOCC1	-5.65 (active)
C=CCNC(=O)c1sc(SC)cc1-c1ccc(Cl)cc1	inactive
CN(C)C(CNC(=O)Cc1ccc([N+](=O)[O-])cc1)c1ccccc1 (stereo not given)	inactive
Cc1ccc(S(=O)(=O)N2[C@@H](c3cccc(Cl)c3)C(C(=O)O)=CC[C@H]2c2ccc(Cl)c(Cl)c2)cc1	-6.18 (active)
Cc1ccc(C(c2nnnn2CS(=O)(=O)c2ccc(C)cc2)N2CCC(C)CC2)cc1 (stereo not given)	inactive
Cn1nc(C(F)(F)F)cc1-c1ccc(/C=C(\C#N)C(=O)c2cccc(C(F)(F)F)c2)s1	inactive
CCN1CCN(CCNC(=O)c2ccc3c(c2)NC(=O)/C(=C\c2ccc(OC)c(OC)c2)S3)CC1	inactive
O=[N+]([O-])c1ccc(NC(=S)N2CCN(c3ccccn3)CC2)cc1	inactive
CCN(CC)c1ccc(C2C3CCCCC3(O)CCN2CC(=O)Nc2ccccc2)cc1 (stereo not given)	-5.44 (active)
CCOc1ccc(NC(=O)CSc2nc3c(c(=O)n2-c2ccccc2OC)SCC3)cc1	inactive
CCOC(=O)c1cn(Cc2cccc(C)c2)nn1	-5.74 (active)
CNc1nc2c(C)cccn2c(=O)c1C=Nc1ccc(OC)cc1	inactive
COc1ccc(CCNC(=O)C2CC3Cn4c(nc5cc(C)c(C)cc54)C3N2C)cc1 (stereo not given)	inactive
C#CCOCCOCCOCCNc1nc(N2CCN(C(=O)C(Cc3ccc(O)cc3)n3cc(C(N)CC(C)C)nn3)CC2)nc(N2CCN(C(=O)C(Cc3ccc(O)cc3)n3cc(C(N)C(C)CC)nn3)CC2)n1 (stereo not given)	inactive
O=C(O)CCc1nc2cc(Cl)ccc2n(Cc2ccccc2)c1=O	inactive
CCCCc1nc2ccccc2c(=O)n1NC(=O)c1c(O)c2cccc3c2n(c1=O)CC3	inactive
c1ccc(COc2ccccc2CNCc2cccnc2)cc1	-6.34 (active)

SMILES	B-score
COCC1CCN(C(=O)CCc2nnc(C3(c4ccc(Cl)cc4)CCC3)o2)C1 (stereo not given)	inactive
COC(=O)[C@@H]1CC[C@H](C)[C@@H](c2ccc(C)cc2)N1C(=O)c1ccc(/C=N/O[C@H](C)c2cn([C@@H]3COC[C@H]3O)nn2)cc1	inactive
CC(C)CCC(C)NC(=O)c1ccc2nccnc2c1 (stereo not given)	inactive
O=C(COC(=O)Cn1cnc2ccccc21)Nc1cccc2c1C(=O)c1ccccc1C2=O	inactive
Cc1ccc(Nc2nc(-c3ccc(O)cc3O)cs2)nc1	-4.59 (active)
C=CCOc1cccc(C2C(C(=O)c3ccc(C)o3)=C(O)C(=O)N2CCCn2ccnc2)c1 (stereo not given)	inactive
COc1cccc(CNC(=O)CN(C)S(=O)(=O)c2ccc3c(c2)c(=O)n(C)c(=O)n3C)c1	inactive
CSc1ccc(NC(=O)/C=C/C(=O)O)cc1	inactive
Fc1ccccc1OCCCCn1cncn1	inactive
CCN(CC)c1ccc(C(=O)NNC(=O)CCc2nc3ccccc3c(=O)[nH]2)cc1	inactive
Cc1nc(CNS(=O)(=O)c2ccc(Oc3ccccc3)cc2)cs1	inactive
COc1cc(C)c(S(=O)(=O)N2CCOCC2)c(C)c1C	inactive
COc1ccc(C(=O)NCc2nnc(SCCOc3ccccc3)n2C)cc1	-8.04 (active)
Fc1ccccc1COc1ccccc1CNCc1ccncc1	inactive
CN(C)c1cccc(C(=O)N2CCC(n3nccc3NC(=O)C3CCOC3)CC2)c1 (stereo not given)	inactive
COc1ccc(-n2c(SCC(=O)NCc3cccs3)nnc2-c2ccoc2C)cc1	inactive
COCCC(=O)Nc1ccc2c(c1)CN(C(=O)CCOC)CC2	inactive
C=CCNC(=O)c1csc(-c2ccccc2)n1	-6.07 (active)
Cn1sc(=O)c2cc(S(=O)(=O)NC3CC3)ccc21	inactive
COc1ccc(NS(=O)(=O)c2ccc(NC(=O)c3ccc(N(C)S(C)(=O)=O)cc3)cc2)cc1	inactive
CCC(=O)NC(Nc1nc2ccc(C)cc2s1)(C(=O)OC)C(F)(F)F (stereo not given)	inactive
Cn1nccc1C(=O)NC1CCCc2c1cnn2-c1ccc(F)cc1F (stereo not given)	inactive
COc1c(Br)cc2c(C)c(C(=O)N3CCOCC3)oc2c1Br	inactive
CC(=O)c1c(C)[nH]c(C(=O)NCCCN2CCCC2)c1C	inactive
O=C(N/N=C/c1ccccc1O)C1CCCC1	-4.79 (active)
Cc1nn(-c2ccccc2)c(C)c1NC(=O)CCl	inactive
Cc1ccc(N2C(=O)C3C4C=CC(CC4)C3C2=O)cc1Br (stereo not given)	inactive

SMILES	B-score
Cc1ccc(N(C(=O)Cc2cccs2)C2C=CS(=O)(=O)C2)cc1Cl (stereo not given)	inactive
CN(Cc1ccccc1)C(=O)C(=O)c1cn(CC(=O)N2CCCC2)c2ccccc12	inactive
COc1ccc(CNC(=O)CSc2n[nH]c(N)n2)cc1OC	inactive
CC1(C)Cc2cccc(OCC(N)=O)c2O1	inactive
O=C(Cn1c(-c2cncs2)nc2ccccc21)NC1CCCC1	-5 (active)
O=C(NC1CCN(Cc2ccccc2)CC1)c1cc(Br)c(Br)[nH]1	inactive
Cn1nc(C(C)(C)C)c(NC(=O)c2sccc2Cl)c1C(C)(C)C	inactive
CC1CCC2CCCCC2N1C(=O)c1cc([N+](=O)[O-])cc([N+](=O)[O-])c1 (stereo not given)	inactive
O=C(CCn1c(=S)[nH]c2cc3c(cc2c1=O)OCO3)NCc1ccc(Cl)cc1	inactive
CCOC(=O)C(Sc1ncc(C#N)c(N)n1)C(C)C (stereo not given)	inactive
O=C(NC(=S)Nc1cccc(-c2ccc(CO)o2)c1)c1cccs1	inactive
CCOC(=O)c1ccc2[nH]c3c(c2c1)CCCC3NC=O (stereo not given)	inactive
CO/N=C(/CS(=O)(=O)c1ccc(Br)cc1)c1ccc(OC)cc1	inactive
COC(=O)c1sccc1NS(=O)(=O)c1ccc(F)cc1F	-4.66 (active)
CCOc1cc(C(=O)Nc2ncccn2)cc(OCC)c1OCC	inactive
O=C(NNC(=O)c1csc(-c2cccnc2)n1)Nc1ccc(Cl)cc1	inactive
CN(C)S(=O)(=O)c1cccc(NC(=S)NCc2ccc3c(c2)OCO3)c1	inactive
COC(=O)c1ccc2ccccc2c1OC1OC(CO)C(O)C(O)C1NC(C)=O (stereo not given)	inactive
CCSc1nsc(NC(=O)Nc2cccc(C(C)=O)c2)n1	-6.91 (active)
CCOc1cc2c(Cl)ncnc2c(OCC)c1OCC	inactive
CC(=O)Nc1ccc(S(=O)(=O)N2CCC(C(=O)N[C@@H](Cc3ccccc3)C(=O)O)CC2)cc1	inactive
COCC(C)NC(=O)c1ccc(Cl)c(Cl)c1 (stereo not given)	-8.76 (active)
Cc1nnc(SCC(=O)N2CCOCC2)[nH]c1=O	inactive
COc1cc(N2CCCC2)c(OC)cc1/C=C(/C#N)c1cccc(Br)c1	-7.19 (active)
O=C(Nc1ccccc1Cl)N1CCN(c2ccc3nncn3n2)CC1	-4.64 (active)
CN(C)c1ccc(-n2cccc2/C=N/n2cnnc2)cc1	inactive
CCn1c(SCC(=O)NC2CC2)nnc1-c1ccccc1OC	inactive

SMILES	B-score
Cn1nccc1C(=O)NC1CCCc2c1cnn2-c1ccccc1F (stereo not given)	inactive
COc1ccc(/C=N/NC(=O)c2cc(-c3cccc(C)c3)nc3ccccc23)cc1O	inactive
CC(C)CNC(=S)NC(=O)c1ccc(Cl)cc1	inactive
Cc1cccc(N2CCN(C(=O)/C=C/c3ccco3)CC2)c1C	inactive
CCOC(=O)N1CCN(C(=O)c2cn(C)c3ccc(S(=O)(=O)N(CC)CC)cc3c2=O)CC1	inactive
Cc1cc([N+](=O)[O-])ccc1NCc1cccc([N+](=O)[O-])c1	inactive
O=C(Nc1cc(C(F)(F)F)ccc1Cl)c1cc2nc3c(c(C(F)(F)F)n2n1)CCCC3	inactive
COc1ccc(Cl)cc1NS(=O)(=O)c1cccc(C(=O)NC2CCC(O)CC2)c1 (stereo not given)	inactive
CC(=O)C1=C(C)NC(=O)NC1c1ccc2c(c1)OCO2 (stereo not given)	inactive
COc1ccc(CC(=O)NCc2nnc(SCC(=O)Nc3nccs3)n2C)cc1	inactive
CCOC(=O)c1c(C)[nH]c(=S)c(C#N)c1-c1ccccc1	-6.66 (active)
Cc1ccc(-n2cnc3ncnc(-c4ccccc4)c32)cc1	inactive
COc1ccccc1N(CC(=O)NC1CCCC1)C(=O)C1(C)CC(=O)N=C2C=CC(C)=CN21 (stereo not given)	inactive
COC(=O)C(C(=O)Nc1cccc(C)n1)C1CCCCCC1 (stereo not given)	inactive
Cc1nc(N2CCN(c3ccccn3)CC2)c2c(C)c(C(=O)Nc3ccc(F)cc3)sc2n1	inactive
CSc1nc2c(c(=O)[nH]1)C(c1cccc(Cl)c1Cl)CC(=O)N2 (stereo not given)	inactive
N=c1n(CCc2ccccc2)c2ccccc2n1Cc1ccccc1F	inactive
Cc1nn(Cc2ccccc2)c2c1C(c1ccccc1)C(C#N)=C(N)O2 (stereo not given)	inactive
COc1ccc(-c2noc(C(C)NS(=O)(=O)c3ccc(NC(C)=O)cc3)n2)cc1 (stereo not given)	inactive
O=C(NCCN1CCOCC1)c1ccc(/C=C2\Sc3ccccc3N(Cc3ccc(F)cc3)C2=O)cc1	inactive
CC(=O)c1cnn(-c2cc(Oc3ccc(F)cc3)ncn2)c1C	inactive
Cc1c(C)c(C)c(S(=O)(=O)NCCc2ccccn2)c(C)c1C	inactive
O=C(NCCCc1ccccc1)C(=O)c1c[nH]c2ccccc12	inactive
COc1ccc(S(=O)(=O)n2nc(C)c(S(=O)(=O)N3CCOCC3)c2C)cc1	inactive
